Measured values reported in PubChem BioAssay (NCATS).
Records with an inconclusive call do not appear. Entries that show only a call come without a potency. Values without a mark were called inactive. Active and inactive are the calls of the source. Calls follow the shape of the dose curve; as a rule, active = well fitted curve in the direction sought with a large enough effect; inconclusive = small, poorly fitted or top-dose-only effect, or another doubt; inactive = no such curve, though single readings can be large; an effect the other way counts as inactive or inconclusive.

Columns and labels:
HEK293 = assay: Cytotoxic Profiling of Annotated Libraries Using Quantitative High-Throughput Screening (AID 1296008); conditions: Five cell lines viability, CellTiter-Glo ATP luminescence, 48-72 h; max response: stronger effect = lower value; also: nearly all actives have a fitted effect of over 60% in size; also: potency is read from the fitted curve at half-maximal effect
Summary of the method: (§1)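 Cells exposed to compounds for 48 or 72 hr at 37 degrees Celsius. Viability read as ATP-coupled luminescence with CellTiter-Glo after 10 min at room temperature.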

HaCat [1] = assay: as above; conditions: Five cell lines viability, CellTiter-Glo ATP luminescence, 48-72 h; max response: stronger effect = lower value
Summary of the method: as §1

KB-3-1 = assay: as above; conditions: Five cell lines viability, CellTiter-Glo ATP luminescence, 48-72 h; max response: stronger effect = lower value
Summary of the method: as §1

HACAT [2] = assay: qHTS assay to identify novel small-molecules to repurpose for Merkel cell carcinoma treatment (AID 1296009); conditions: MCC and control cell lines, CellTiter-Glo viability, 72 h; series mostly up to 44.8 µM; also: nearly all actives have a fitted effect of over 60% in size
Summary of the method: (§2)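 Cells were treated for 72 hr at 37 degree celsius with compounds in 8- or 11-point dose response. Viability was read by CellTiter-Glo luminescence, normalized to no-cell (cytotoxicity) and DMSO controls.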

CAOV3 = assay: Primary qHTS to identify gynecologic anti-cancer compounds using libraries of approved drugs and bioactive compounds (AID 1345084); conditions: Gynecologic cancer cell panel viability, ATPlite luminescence, 48 h; series mostly up to 57.5 µM; also: nearly all actives have a fitted effect of over 55% in size; also: potency is read from the fitted curve at half-maximal effect
Summary of the method: (§3)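 Cells, 1,000 per well, were allowed to settle for 16 h at 37 C before compound addition. Five concentrations were tested for 48 h, and viability was read by ATPlite luminescence after 15 min at room temperature.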

CASKI = assay: as above; conditions: Gynecologic cancer cell panel viability, ATPlite luminescence, 48 h; series mostly up to 57.5 µM
Summary of the method: as §3

Es-2 = assay: as above; conditions: Gynecologic cancer cell panel viability, ATPlite luminescence, 48 h; series mostly up to 57.5 µM
Summary of the method: as §3

HeLa = assay: as above; conditions: Gynecologic cancer cell panel viability, ATPlite luminescence, 48 h; series mostly up to 57.5 µM
Summary of the method: as §3

C33A = assay: as above; conditions: Gynecologic cancer cell panel viability, ATPlite luminescence, 48 h; series mostly up to 57.5 µM
Summary of the method: as §3

Hek293T = assay: as above; conditions: Gynecologic cancer cell panel viability, ATPlite luminescence, 48 h, control line for the selectivity index; series mostly up to 57.5 µM
Summary of the method: as §3

JEG-3 = assay: as above; conditions: Gynecologic cancer cell panel viability, ATPlite luminescence, 48 h; series mostly up to 57.5 µM
Summary of the method: as §3

MCC-26 = assay: qHTS assay to identify novel small-molecules to repurpose for Merkel cell carcinoma treatment (AID 1296009); conditions: MCC and control cell lines, CellTiter-Glo viability, 72 h; series mostly up to 46 µM; also: nearly all actives have a fitted effect of over 60% in size
Summary of the method: as §2

SMILES	Potency (HEK293)	outcome (HaCat [1])	Potency (KB-3-1)	Potency (HACAT [2])	Potency (CAOV3)	Potency (CASKI)	Potency (Es-2)	Potency (HeLa)	max response (KB-3-1)	Potency (C33A)	max response (HEK293)	Potency (Hek293T)	Potency (JEG-3)	outcome (KB-3-1)	max response (HaCat [1])	outcome (MCC-26)
CCC1=CC2CN(C1)Cc1c([nH]c3ccccc13)[C@@](C(=O)OC)(c1cc3c(cc1OC)N(C)[C@H]1[C@@](O)(C(=O)OC)[C@H](OC(C)=O)[C@]4(CC)C=CCN5CC[C@]31[C@@H]54)C2 (stereo partly drawn)	0.1 µM (active)	inactive	0.0355 µM (active)	inactive	inactive	inactive	0.282 µM (active)	0.126 µM (active)								
O=C1C=CC2OC(c3ccccc3)C(O)C2O1 (stereo not drawn)	23.1 µM (active)	inactive		inactive		inactive		inactive	-14.2%	inactive						
CCOC(=O)c1sc(NC(=O)[C@H](C(C)C)n2c(=O)[nH]c3ccccc3c2=O)nc1C		inactive		inactive	inactive	inactive	inactive	inactive	8.45%	inactive	-9.44%	inactive	inactive			
O=C(O)[C@H](Cc1ccc(Nc2nccc3ccncc23)cc1)NC1=C(Br)C(=O)C12CCCCC2		inactive		inactive	inactive	inactive	inactive	inactive		inactive	-11.7%	inactive	inactive	inactive		
CC[C@]12C=CCN3CC[C@@]4(c5cc([C@@]6(C(=O)OC)C[C@H]7C[C@@H](C(C)(F)F)CN(Cc8c6[nH]c6ccccc86)C7)c(OC)cc5N(C)[C@H]4[C@@](O)(C(=O)OC)[C@@H]1OC(C)=O)[C@@H]32	0.172 µM (active)	inactive	0.137 µM (active)	inactive	inactive		1 µM (active)	0.631 µM (active)								
COc1ccc(N(C)c2nc(C)nc3ccccc23)cc1	0.0073 µM (active)	inactive	0.0052 µM (active)	inactive												
COc1ccc(-c2c(-c3cc(C(=O)O)ccn3)ncn2C)cc1					inactive	inactive	inactive	inactive	4.75%	inactive	-1.7%	inactive	inactive		-1.2%	
COc1ccc2[nH]c3c(-c4cccc5ccccc45)nccc3c2c1	1.3 µM (active)	inactive	0.82 µM (active)	inactive		1.41 µM (active)	1.58 µM (active)	0.891 µM (active)		2.82 µM (active)						
Nc1ccccc1N	17.2 µM (active)				5.62 µM (active)	7.94 µM (active)	11.2 µM (active)	12.6 µM (active)	-4.37%	10 µM (active)		7.94 µM (active)			3.79%	inactive
COC(=O)CCSCc1ccc(-c2onc(C)c2NC(=O)OC(C)c2ccccc2Cl)cc1 (stereo not drawn)					inactive	inactive	inactive	inactive		inactive	-7.48%	inactive	inactive	inactive	-24.6%	
Cc1cc2c(F)c(Oc3ncnn4cc(OCC(C)O)c(C)c34)ccc2[nH]1 (stereo not drawn)	5.8 µM (active)				inactive	inactive	inactive		-12.6%	inactive					-0.656%	
CC(=O)OC/C=C(\C)C(CC1C(C)=C(OC(C)=O)C(=O)C2C(C)(C)C(O)CCC12C)OC(C)=O (stereo not drawn)		inactive		inactive	inactive	inactive	inactive	inactive		inactive	-0.0321%	inactive	inactive	inactive		
C=C1[C@@H]2CC[C@@H]3[C@@](CCC4C(C(=O)O)(C(=O)O)C[C@@H](O[C@@H]5O[C@H](CO)[C@@H](O)[C@H](O)[C@H]5OC(=O)CC(C)C)C[C@]43C)(C2)[C@H]1O (stereo partly drawn)					inactive	inactive	inactive	inactive		inactive	-0.701%	inactive	inactive	inactive	2.26%	
COc1cc(C)c(C(=O)Oc2cc(C)c(C(=O)Oc3cc(C)c(C(=O)NC(C)C(=O)O)c(O)c3)c(O[C@@H]3O[C@H](CO)[C@@H](O)[C@H](O)[C@H]3OC(C)=O)c2)c(OC)c1 (stereo partly drawn)					inactive	inactive	inactive	inactive	-6.88%	inactive	-3.13%	inactive	inactive		-13.9%	
Cc1csc(NC(=O)c2ccc(COc3cccc(Cl)c3)o2)n1					inactive	inactive	inactive	inactive	-1.89%	inactive	-17.1%	inactive	inactive		2.26%	
C=CC(=O)N1CCN(C(=O)CNc2cc(I)c(Cl)cc2O)CC1	13 µM (active)	inactive	20.6 µM (active)	inactive			inactive	inactive		inactive		inactive	inactive			
